The text below walks through data of the supplement of paper PMC12819154, “High-throughput peptide-centric local stability assay extends protein–ligand identification to membrane proteins, tissues and bacteria” (Nature Structural & Molecular Biology, 2025).

Sequence of UniProt O15230 (O15230 whole entry): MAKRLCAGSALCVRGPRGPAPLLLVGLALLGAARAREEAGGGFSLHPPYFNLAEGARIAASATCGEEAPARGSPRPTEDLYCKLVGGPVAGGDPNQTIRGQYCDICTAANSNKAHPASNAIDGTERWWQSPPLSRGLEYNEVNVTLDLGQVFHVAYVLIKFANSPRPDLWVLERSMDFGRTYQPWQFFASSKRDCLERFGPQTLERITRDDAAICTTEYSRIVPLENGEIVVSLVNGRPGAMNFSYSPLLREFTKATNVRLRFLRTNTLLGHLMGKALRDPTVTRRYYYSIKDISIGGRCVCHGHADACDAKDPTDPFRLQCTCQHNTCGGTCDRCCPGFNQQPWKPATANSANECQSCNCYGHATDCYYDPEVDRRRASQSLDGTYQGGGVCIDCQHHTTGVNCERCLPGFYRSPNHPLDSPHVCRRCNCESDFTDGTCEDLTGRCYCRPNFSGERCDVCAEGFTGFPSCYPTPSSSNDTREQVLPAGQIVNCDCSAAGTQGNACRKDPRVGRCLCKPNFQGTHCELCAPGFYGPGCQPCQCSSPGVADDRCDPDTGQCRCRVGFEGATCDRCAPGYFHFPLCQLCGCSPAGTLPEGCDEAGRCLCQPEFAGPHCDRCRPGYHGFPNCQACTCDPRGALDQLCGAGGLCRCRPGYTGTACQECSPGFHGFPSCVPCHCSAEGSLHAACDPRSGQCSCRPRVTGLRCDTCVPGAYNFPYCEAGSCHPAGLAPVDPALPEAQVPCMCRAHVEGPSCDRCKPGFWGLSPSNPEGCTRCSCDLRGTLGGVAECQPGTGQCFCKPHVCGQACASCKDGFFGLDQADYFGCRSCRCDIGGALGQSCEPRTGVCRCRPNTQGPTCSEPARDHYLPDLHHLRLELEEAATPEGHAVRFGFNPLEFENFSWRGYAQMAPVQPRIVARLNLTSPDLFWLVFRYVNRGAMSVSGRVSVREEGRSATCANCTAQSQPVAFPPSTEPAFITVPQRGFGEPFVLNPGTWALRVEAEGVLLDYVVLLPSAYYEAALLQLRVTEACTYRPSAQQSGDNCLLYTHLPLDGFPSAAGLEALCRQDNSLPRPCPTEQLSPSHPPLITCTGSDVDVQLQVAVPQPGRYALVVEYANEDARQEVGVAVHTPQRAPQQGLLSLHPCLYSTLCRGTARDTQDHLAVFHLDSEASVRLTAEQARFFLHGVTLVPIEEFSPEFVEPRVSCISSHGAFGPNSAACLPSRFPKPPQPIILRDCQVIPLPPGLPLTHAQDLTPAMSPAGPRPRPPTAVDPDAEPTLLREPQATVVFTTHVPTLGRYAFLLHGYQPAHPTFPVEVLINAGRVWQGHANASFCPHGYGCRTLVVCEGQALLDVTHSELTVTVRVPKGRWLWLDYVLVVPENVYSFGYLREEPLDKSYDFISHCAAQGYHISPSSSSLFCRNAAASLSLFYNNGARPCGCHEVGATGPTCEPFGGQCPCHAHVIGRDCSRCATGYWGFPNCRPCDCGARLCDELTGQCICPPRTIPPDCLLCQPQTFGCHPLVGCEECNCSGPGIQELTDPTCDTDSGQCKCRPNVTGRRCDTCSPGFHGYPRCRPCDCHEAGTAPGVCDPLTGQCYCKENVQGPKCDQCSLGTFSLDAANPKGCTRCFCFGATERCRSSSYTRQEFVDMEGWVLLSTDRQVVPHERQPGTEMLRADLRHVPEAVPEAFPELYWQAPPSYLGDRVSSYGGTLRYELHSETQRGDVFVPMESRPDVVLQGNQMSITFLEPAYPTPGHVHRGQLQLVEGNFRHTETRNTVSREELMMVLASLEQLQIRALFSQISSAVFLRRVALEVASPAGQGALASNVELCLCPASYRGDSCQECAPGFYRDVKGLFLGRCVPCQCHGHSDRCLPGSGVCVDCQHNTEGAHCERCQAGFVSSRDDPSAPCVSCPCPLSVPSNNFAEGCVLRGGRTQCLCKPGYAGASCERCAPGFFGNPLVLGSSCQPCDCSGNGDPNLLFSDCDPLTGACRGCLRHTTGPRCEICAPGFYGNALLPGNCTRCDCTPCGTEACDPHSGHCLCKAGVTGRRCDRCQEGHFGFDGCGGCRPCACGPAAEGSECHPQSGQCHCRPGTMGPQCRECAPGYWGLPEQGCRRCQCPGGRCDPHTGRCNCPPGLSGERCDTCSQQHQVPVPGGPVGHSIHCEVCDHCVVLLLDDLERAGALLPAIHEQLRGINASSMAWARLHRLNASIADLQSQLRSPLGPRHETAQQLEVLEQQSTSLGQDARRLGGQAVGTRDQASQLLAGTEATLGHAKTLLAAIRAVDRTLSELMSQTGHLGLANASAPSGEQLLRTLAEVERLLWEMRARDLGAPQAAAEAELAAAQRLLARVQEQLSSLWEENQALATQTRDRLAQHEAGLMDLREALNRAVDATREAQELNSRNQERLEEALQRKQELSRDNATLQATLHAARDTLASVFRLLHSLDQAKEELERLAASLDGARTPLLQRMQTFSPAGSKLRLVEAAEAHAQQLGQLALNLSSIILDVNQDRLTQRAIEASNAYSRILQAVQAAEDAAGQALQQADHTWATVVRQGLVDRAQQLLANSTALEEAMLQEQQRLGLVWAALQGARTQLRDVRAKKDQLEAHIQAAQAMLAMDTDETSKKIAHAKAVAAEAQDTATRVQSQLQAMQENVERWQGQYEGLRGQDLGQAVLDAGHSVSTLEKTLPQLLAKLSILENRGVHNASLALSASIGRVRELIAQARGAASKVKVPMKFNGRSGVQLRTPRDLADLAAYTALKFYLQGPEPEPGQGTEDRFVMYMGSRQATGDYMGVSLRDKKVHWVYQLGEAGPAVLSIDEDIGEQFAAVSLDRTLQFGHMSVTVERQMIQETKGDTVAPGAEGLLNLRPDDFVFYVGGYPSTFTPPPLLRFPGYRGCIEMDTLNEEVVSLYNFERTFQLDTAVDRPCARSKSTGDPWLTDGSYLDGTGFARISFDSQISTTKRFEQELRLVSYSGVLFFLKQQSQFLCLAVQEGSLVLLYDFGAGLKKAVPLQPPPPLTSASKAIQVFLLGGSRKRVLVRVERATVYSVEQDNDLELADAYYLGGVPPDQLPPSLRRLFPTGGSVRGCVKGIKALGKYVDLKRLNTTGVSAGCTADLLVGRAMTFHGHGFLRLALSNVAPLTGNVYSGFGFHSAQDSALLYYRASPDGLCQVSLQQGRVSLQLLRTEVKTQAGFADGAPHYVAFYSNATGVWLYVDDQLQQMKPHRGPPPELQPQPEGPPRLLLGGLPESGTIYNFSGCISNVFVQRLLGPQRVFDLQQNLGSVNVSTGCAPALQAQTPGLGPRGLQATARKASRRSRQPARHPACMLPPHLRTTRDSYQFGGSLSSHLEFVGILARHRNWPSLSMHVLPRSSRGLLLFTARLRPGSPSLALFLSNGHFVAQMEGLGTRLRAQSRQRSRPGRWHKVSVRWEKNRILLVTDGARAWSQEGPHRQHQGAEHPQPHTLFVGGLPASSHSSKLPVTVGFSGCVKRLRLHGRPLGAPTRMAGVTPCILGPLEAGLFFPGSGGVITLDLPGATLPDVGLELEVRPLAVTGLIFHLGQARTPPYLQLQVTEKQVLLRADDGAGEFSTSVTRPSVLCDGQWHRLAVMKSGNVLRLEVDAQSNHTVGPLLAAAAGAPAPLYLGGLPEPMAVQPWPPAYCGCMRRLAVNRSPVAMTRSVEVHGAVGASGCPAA
Sequence of UniProt P40818 (P40818 whole entry): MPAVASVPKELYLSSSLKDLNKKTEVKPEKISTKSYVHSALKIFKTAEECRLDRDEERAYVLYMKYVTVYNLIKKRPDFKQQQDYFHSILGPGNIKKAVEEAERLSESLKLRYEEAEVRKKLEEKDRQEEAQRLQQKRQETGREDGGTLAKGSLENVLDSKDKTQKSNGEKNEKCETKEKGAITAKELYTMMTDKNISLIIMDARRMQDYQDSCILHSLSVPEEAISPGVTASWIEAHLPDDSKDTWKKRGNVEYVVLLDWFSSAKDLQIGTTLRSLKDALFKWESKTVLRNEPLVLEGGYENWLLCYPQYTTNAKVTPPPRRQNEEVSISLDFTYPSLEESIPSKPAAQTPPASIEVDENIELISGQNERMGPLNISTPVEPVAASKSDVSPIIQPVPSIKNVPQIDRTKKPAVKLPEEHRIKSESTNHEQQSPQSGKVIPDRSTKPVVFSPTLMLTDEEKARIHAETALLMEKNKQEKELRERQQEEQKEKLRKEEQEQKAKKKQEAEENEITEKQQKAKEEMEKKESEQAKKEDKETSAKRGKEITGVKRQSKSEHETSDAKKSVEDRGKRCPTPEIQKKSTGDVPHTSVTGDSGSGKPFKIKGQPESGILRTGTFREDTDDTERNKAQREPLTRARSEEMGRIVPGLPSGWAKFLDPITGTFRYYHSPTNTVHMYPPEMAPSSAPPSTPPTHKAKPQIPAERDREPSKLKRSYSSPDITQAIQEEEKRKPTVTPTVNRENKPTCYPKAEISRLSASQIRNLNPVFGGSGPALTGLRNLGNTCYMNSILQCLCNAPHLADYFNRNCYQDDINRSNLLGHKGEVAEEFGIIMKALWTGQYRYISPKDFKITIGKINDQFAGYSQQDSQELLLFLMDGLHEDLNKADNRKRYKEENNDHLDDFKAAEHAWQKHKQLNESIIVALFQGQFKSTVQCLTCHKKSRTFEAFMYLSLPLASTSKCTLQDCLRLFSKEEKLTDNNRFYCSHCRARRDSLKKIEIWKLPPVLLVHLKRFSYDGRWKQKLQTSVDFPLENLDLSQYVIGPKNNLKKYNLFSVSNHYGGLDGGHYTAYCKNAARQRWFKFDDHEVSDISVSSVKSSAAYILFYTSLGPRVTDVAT
Sequence of UniProt P69891 (P69891 whole entry): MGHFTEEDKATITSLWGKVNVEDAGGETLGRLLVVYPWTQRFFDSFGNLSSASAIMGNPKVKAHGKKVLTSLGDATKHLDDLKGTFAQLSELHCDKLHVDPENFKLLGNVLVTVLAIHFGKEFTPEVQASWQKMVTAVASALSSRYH
Sequence of UniProt Q99497 (Q99497 whole entry): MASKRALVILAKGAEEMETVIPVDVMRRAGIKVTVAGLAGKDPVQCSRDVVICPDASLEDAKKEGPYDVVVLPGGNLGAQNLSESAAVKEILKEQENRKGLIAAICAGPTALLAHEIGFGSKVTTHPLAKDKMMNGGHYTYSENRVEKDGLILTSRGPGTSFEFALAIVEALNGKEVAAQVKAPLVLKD

Compound in this test: CN[C@@H]1C[C@H]2O[C@@](C)([C@@H]1OC)n1c3ccccc3c3c4c(c5c6ccccc6n2c5c31)C(=O)NC4 [staurosporine]
Kind of test: log2 fold change of tryptic peptide abundance, ligand vs vehicle (limited proteolysis) (log2 ratio); higher = more trypsin-susceptible (destabilized). The settings on record: ligand concentration: 20 uM; sample: K562 cleared lysate; digestion: 4 min, 22 C (HT-PELSA RT4min, Orbitrap Astral).
In the case of “HERC1 (peptide sequence: VMTCVWCNKK, peptide start residue: 3431) (UniProt Q15751)”, the log2 fold change amounted to 0.958.

Regarding “UniProt O00567 (peptide sequence: LIAHAGSLTNLAK, peptide start residue: 308)”, the log2 fold change is 0.316. For “PRDX1 (peptide sequence: KQGGLGPMNIPLVSDPKR, peptide start residue: 93) (UniProt Q06830)”, the log2 fold change turned out to be 0.253. To “PARK7 (peptide sequence: VTVAGLAGKDPVQCSR, peptide start residue: 33) (UniProt Q99497)” belongs 0.199; to “UniProt Q9Y2K2 (peptide sequence: IGYYEIDR, peptide start residue: 63)”, -3.15; to “LAMA5 (peptide sequence: TFQLDTAVDRPCAR, peptide start residue: 2918) (UniProt O15230)”, 1.14. On to “UniProt Q2VIR3 (peptide sequence: FKNELER, peptide start residue: 69)”, for which the log2 fold change amounted to 0.555. To “TIMM44 (peptide sequence: ALSQGVESVKK, peptide start residue: 178) (UniProt O43615)” belongs 0.555; to “PAK2 (peptide sequence: MTDEEIMEK, peptide start residue: 227) (UniProt Q13177)”, -2.15; to “UniProt P49674 (peptide sequence: FDDKPDYSYLR, peptide start residue: 260)”, -0.398.

With “PRKAR1B (peptide sequence: NVLFAHLDDNER, peptide start residue: 135) (UniProt P31321)”, the log2 fold change turned out to be 1.02. To “USP8 (peptide sequence: SYSSPDITQAIQEEEKR, peptide start residue: 716) (UniProt P40818)” belongs 1.8; to “UniProt Q9BVG4 (peptide sequence: LISSVDPQFLK, peptide start residue: 53)”, -0.658; to “PDS5A (peptide sequence: SHDPEEAIRHDVIVTIITAAK, peptide start residue: 369) (UniProt Q29RF7)”, 0.622. To “OSBPL3 (peptide sequence: YWSTNAHEIEGTVFDR, peptide start residue: 727) (UniProt Q9H4L5)” belongs -1.33; to “PKN3 (peptide sequence: TTNWQALLAR, peptide start residue: 820) (UniProt Q6P5Z2)”, -2.37. On to “UniProt Q9UBS0 (peptide sequence: HPFIVELAYAFQTGGK, peptide start residue: 128)”, for which the log2 fold change was -0.89. “NEK9 (peptide sequence: TLNIFLTK, peptide start residue: 179) (UniProt Q8TD19)”: the log2 fold change is -0.436.

Turning to “UniProt Q02750 (peptide sequence: SYMSPER, peptide start residue: 228)”, the log2 fold change amounted to 3.08. To “CLIC1 (peptide sequence: IGNCPFSQR, peptide start residue: 21) (UniProt O00299)” belongs 0.243; to “UniProt Q13131 (peptide sequence: VGKHELTGHK, peptide start residue: 43)”, -5; to “HBG1 (peptide sequence: VLTSLGDAIK, peptide start residue: 68) (UniProt P69891)”, 0.204. To “HBG2 (peptide sequence: MVTGVASALSSR, peptide start residue: 134) (UniProt P69892)” belongs 0.206; to “PUS1 (peptide sequence: GYAPESVLER, peptide start residue: 307) (UniProt Q9Y606)”, -0.403; to “BRAF (peptide sequence: GYLSPDLSK, peptide start residue: 525) (UniProt P15056)”, 0.499. On to “HERC2 (peptide sequence: TLHSLTQWNGLINK, peptide start residue: 2152) (UniProt O95714)”, for which the log2 fold change was -0.746. In the case of “CPOX (peptide sequence: EAEILEVLR, peptide start residue: 439) (UniProt P36551)”, the log2 fold change was -1.06. To “TOP2A (peptide sequence: GESDDFHMDFDSAVAPR, peptide start residue: 1493) (UniProt P11388)” belongs -0.599; to “AKT1 (peptide sequence: HRVTMNEFEYLK, peptide start residue: 143) (UniProt P31749)”, -0.676.
